Experimental data published in the supplement of paper PMC13380429.

Key:
[1] = test system: Vero E6 infected with SARS-CoV-2; assay: morphology score (similarity to uninfected cells); higher = more like uninfected cells; details: 24 h
[2] = test system: Vero E6 infected with SARS-CoV-2; assay: SARS-CoV-2 infection rate relative to infected DMSO; higher = more infection, active = 60 or less; details: 24 h

Row | Compound | morphology score [1] | SARS-CoV-2 infection rate [2]
1 | C[C@H](N)[C@H](O)c1cccc(O)c1 [metaraminol] (10 µM) | -0.0578 | 104% (inactive)
2 | CCO/N=C(\C(=O)N[C@@H]1C(=O)N2C(C(=O)[O-])=C(Sc3nc(-c4cc[n+](C)cc4)cs3)CS[C@H]12)c1nsc(NP(=O)(O)O)n1 [ceftaroline-fosamil] (10 µM) | 0.242 | 87.5% (inactive)
3 | O=C(N[C@H]1CCN(C(=O)c2cc(C(F)(F)F)cc(C(F)(F)F)c2)[C@H](Cc2ccc(Cl)cc2)C1)c1ccnc2ccccc12 (10 µM) | 0.195 | 81.5% (inactive)
4 | CCCCN(CCCC)CCC(O)c1cc2c(Cl)cc(Cl)cc2c2cc(C(F)(F)F)ccc12 (centres undefined) [halofantrine] (10 µM) | 0.406 | 79.5% (inactive)
5 | CS(=O)(=O)Nc1ccc2oc3c(OC(F)F)ccc(C(=O)Nc4c(Cl)cncc4Cl)c3c2c1 [oglemilast] (10 µM) | 0.291 | 92% (inactive)
6 | CCCC(=O)Nc1ccc(OCC(O)CNC(C)C)c(C(C)=O)c1 (centres undefined) [acebutolol] (10 µM) | -0.0282 | 113% (inactive)
7 | CCNC(=O)c1n[nH]c(-c2cc(Cl)c(O)cc2O)c1-c1ccc(OC)cc1 (10 µM) | 0.0403 | 104% (inactive)
8 | [O-][n+]1cccc(CO)c1 [mepiroxol] (10 µM) | -0.0187 | 109% (inactive)
9 | Cc1onc(-c2c(Cl)cccc2Cl)c1C(=O)N[C@@H]1C(=O)N2[C@@H]1SC(C)(C)[C@@H]2C(=O)O [dicloxacillin] (10 µM) | 0.0315 | 115% (inactive)
10 | Cc1[nH]cnc1CN1CCc2c(c3ccccc3n2C)C1=O [alosetron] (10 µM) | -0.0421 | 98% (inactive)
11 | CN(C)C(=O)COC(=O)Cc1ccc(OC(=O)c2ccc(NC(=N)N)cc2)cc1 [camostat-mesilate] (10 µM) | 0.0997 | 114% (inactive)
12 | CCCc1cc(C(N)=S)ccn1 [protionamide] (10 µM) | 0.198 | 98% (inactive)
13 | CN1CCCN=C1/C=C/c1cccs1 [pyrantel-pamoate] (10 µM) | 0.103 | 93.5% (inactive)
14 | COC(=O)c1cnn(-c2ccc(F)cc2F)c1/C=N/NC(=S)NC(C)(C)C (10 µM) | 0.433 | 74% (inactive)
15 | C=C[C@H]1CN2CC[C@H]1CC2C(OC(=O)OCC)c1ccnc2ccc(OC)cc12 (stereo in doubt) [quinine-ethyl-carbonate] (10 µM) | 0.215 | 99% (inactive)
16 | CCCCCCNC(=O)Nc1ccc(S(=O)(=O)Nc2ccc(CCNC[C@H](O)COc3ccc(O)cc3)cc2)cc1 (10 µM) | -0.167 | 112% (inactive)
17 | COc1cc(N2CCOCC2)ccc1Nc1ncc(Cl)c(Nc2ccccc2NS(C)(=O)=O)n1 (10 µM) | -0.034 | 103% (inactive)
18 | C#C[C@]1(OC(C)=O)CC[C@H]2[C@@H]3CCC4=CC(=NO)CC[C@@H]4[C@H]3CC[C@@]21CC (mixture of isomers) [norgestimate] (10 µM) | 0.111 | 108% (inactive)
19 | CCn1c(=O)c(-c2ccc(Cl)cc2Cl)cc2cnc(Nc3ccc(N4CCNCC4)c(F)c3)nc21 (0.833333 µM) | 0.097 | 106% (inactive)
20 | O=c1c2ccccc2[se]n1-c1ccccc1 [ebselen] (10 µM) | 0.34 | 84% (inactive)
21 | Cn1cc(-c2cnc3ccc4ccc(CS(=O)(=O)NCc5ccccn5)cc4c(=O)c3c2)cn1 (10 µM) | 0.0342 | 106% (inactive)
22 | O=C(NC(O)C(Cl)(Cl)Cl)NC(O)C(Cl)(Cl)Cl (centres undefined) [dicloralurea] (10 µM) | 0.108 | 106% (inactive)
23 | OC1(c2ccc(Cl)c(C(F)(F)F)c2)CCN(CCCC(c2ccc(F)cc2)c2ccc(F)cc2)CC1 [penfluridol] (0.833333 µM) | 0.173 | 79% (inactive)
24 | CN1CC[C@H](c2c(O)cc(O)c3c(=O)cc(-c4ccccc4Cl)oc23)[C@H](O)C1 [alvocidib] (10 µM) | -0.17 | 108% (inactive)
25 | Cc1nnc2ccc(-c3cccc(C(F)(F)F)c3)nn12 (10 µM) | -0.183 | 104% (inactive)
26 | COc1ccc(-c2ccc3c(N4CCOC[C@@H]4C)nc(N4CCOC[C@@H]4C)nc3n2)cc1CO (0.833333 µM) | -0.0692 | 105% (inactive)
27 | CC(=O)Oc1cc(C(F)(F)F)ccc1C(=O)O [triflusal] (10 µM) | 0.126 | 102% (inactive)
